Results reported in PubChem BioAssay.
“And” between values parts separate entries of the source, which are not always exact repeats. Equal entries are not always repeated. The source made the active and inactive calls.

Tests used:
[1] = system: PRMT1 (protein arginine N-methyltransferase 1); test: small molecules binding arginine methyltransferase PRMT1 – biochemical, small-molecule microarray, 635 nm fluorescence, primary screen (AID 1088); details: higher = more signal;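 also: binding of Prmt1 protein to compounds spotted on small-molecule microarray slides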
[2] = growth effects on S. cerevisiae YJM789 – YJM789 clinical isolate, OD600, 24 h, basal, primary screen (AID 1089); details: higher = more signal, called active from +8 up or from −8 down;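 also: growth of clinical yeast isolate S. cerevisiae YJM 789 seeded 1000 cells per well; test concentration not given here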
[3] = S. pombe growth modifiers, basal conditions – strain 972, OD600, 24 h, no modulator, primary screen (AID 1090);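 also: basal condition with compound alone and no growth modifier present; test concentration not given here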; details: S. pombe 972 growth, higher = more signal, called active from +8 up or from −8 down
[4] = budding yeast growth modifiers under rapamycin – strain BY4716, OD600, 96 h, primary screen (AID 1091); also: test concentration not given here; details: S. cerevisiae BY4716 + rapamycin, higher = more signal, called active from +8 up or from −8 down
[5] = target: Torsin-1A-interacting protein 2 (Homo sapiens) (UniProt Q8NFQ8); test: small molecules binding lysate-expressed LULL1 – cell lysate, human LULL1 lysate, 635/667 nm fluorescence, primary screen (AID 1092); details: small-molecule microarray, hLULL1 lysate binding, 635 nm fluorescence; higher = more signal;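 also: probe is lysate of COS7 cells overexpressing human LULL1; score merges per-feature 667 nm fluorescence with signal-to-noise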
Torsin-1A-interacting protein 2 (Homo sapiens), sequence (Q8NFQ8 whole entry, looked up): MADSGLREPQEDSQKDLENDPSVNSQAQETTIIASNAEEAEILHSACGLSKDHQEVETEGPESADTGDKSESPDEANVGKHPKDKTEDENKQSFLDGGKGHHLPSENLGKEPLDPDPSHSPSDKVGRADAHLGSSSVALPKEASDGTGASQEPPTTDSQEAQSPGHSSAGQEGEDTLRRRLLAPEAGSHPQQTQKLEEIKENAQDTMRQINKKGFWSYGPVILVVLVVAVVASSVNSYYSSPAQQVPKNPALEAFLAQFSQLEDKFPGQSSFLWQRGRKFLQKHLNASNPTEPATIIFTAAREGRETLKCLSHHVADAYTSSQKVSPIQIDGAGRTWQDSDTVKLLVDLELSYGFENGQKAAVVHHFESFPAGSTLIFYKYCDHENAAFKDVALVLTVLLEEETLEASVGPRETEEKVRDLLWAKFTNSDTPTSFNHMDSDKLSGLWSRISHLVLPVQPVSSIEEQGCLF

[6] = optical density change of DRC41 E. coli – strain DRC41, OD650, 24 h, E. coli filamentation project, primary screen (AID 1093);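 also: MC1000 strain lacking acrAB efflux and sulA so SOS filamentation is blocked; test concentration not given here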; details: E. coli DRC41 growth, higher = more signal, called active from +8 up or from −8 down
[7] = probe aLefty2 binding to arrayed compounds – biochemical, biotinylated probe, 635/667 nm fluorescence, primary screen (AID 1094); details: small-molecule microarray, higher = more signal;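 also: score merges spot fluorescence near 667 nm with spot signal-to-noise ratio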
[8] = system: Noggin (protein binding on small-molecule microarray); test: small molecules binding Noggin protein – biochemical, 635/667 nm fluorescence, primary screen (AID 1095); details: 635 nm fluorescence, higher = more signal;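 also: score merges 667 nm feature fluorescence with signal to noise over triplicate slides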
[9] = target: Neurogenic locus notch homolog protein 3 (Homo sapiens) (UniProt Q9UM47); test: small molecules binding NOTCH3 protein – biochemical, 635/667 nm fluorescence, primary screen (AID 1096); details: small-molecule microarray, 635 nm fluorescence, higher = more signal
Neurogenic locus notch homolog protein 3 (Homo sapiens), sequence (Q9UM47 whole entry, looked up): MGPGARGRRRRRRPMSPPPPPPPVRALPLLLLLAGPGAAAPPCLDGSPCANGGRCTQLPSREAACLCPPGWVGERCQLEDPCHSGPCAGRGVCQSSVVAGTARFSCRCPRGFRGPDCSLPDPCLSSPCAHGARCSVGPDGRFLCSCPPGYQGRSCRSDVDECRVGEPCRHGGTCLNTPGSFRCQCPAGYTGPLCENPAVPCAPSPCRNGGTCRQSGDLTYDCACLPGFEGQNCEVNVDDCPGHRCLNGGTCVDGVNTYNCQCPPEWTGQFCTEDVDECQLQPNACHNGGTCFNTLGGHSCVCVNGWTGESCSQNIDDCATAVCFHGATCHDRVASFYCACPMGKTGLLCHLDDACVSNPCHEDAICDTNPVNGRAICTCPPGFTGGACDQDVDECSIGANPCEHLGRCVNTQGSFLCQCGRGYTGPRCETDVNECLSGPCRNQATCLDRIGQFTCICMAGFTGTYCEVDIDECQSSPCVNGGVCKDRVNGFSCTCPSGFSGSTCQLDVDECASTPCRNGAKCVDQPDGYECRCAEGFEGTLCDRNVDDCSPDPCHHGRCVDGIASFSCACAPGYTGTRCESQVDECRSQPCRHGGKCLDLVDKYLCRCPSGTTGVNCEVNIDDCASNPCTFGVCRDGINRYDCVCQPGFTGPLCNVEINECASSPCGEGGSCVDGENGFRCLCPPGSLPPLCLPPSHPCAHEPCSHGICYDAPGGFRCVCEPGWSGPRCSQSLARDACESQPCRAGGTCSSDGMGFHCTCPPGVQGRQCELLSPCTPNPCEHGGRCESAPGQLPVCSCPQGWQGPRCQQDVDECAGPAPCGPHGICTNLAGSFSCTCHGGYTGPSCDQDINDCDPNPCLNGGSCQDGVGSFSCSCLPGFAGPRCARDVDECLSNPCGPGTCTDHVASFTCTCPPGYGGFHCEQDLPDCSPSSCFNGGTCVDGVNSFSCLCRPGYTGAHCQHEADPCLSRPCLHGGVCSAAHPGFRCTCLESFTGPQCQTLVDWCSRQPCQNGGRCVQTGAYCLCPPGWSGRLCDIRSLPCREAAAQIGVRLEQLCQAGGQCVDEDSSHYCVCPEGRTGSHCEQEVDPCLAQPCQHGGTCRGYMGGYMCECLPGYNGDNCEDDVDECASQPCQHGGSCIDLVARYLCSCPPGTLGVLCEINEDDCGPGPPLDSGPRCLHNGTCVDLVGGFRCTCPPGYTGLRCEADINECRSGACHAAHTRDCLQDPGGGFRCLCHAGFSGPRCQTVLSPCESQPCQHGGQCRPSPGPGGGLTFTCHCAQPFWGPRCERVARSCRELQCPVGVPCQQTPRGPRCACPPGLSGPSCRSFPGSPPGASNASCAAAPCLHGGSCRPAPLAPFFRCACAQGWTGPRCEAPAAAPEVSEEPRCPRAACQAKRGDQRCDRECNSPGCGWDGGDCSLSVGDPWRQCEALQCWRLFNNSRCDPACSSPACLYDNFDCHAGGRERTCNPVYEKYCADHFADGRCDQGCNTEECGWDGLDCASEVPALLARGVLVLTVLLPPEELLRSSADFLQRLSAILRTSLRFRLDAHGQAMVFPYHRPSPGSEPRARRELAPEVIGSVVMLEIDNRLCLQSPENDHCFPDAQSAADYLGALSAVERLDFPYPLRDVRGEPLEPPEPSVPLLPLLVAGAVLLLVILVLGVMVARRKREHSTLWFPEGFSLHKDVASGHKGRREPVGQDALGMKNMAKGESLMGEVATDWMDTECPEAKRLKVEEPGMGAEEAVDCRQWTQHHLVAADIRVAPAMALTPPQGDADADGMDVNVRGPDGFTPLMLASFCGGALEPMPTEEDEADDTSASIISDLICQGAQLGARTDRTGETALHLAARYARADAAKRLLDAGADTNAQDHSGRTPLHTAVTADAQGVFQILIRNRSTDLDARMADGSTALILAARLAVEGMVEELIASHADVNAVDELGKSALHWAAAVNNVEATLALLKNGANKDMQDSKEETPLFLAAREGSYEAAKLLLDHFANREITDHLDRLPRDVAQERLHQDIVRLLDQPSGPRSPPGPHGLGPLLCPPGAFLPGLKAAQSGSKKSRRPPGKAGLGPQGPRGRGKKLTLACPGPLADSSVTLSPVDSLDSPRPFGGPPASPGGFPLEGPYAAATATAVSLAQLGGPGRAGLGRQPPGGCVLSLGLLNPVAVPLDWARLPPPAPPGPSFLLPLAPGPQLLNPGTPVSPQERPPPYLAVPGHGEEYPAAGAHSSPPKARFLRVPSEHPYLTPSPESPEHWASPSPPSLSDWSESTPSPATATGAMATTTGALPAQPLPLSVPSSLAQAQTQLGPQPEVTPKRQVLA

[10] = probe aEGFR binding to arrayed compounds – biochemical, biotinylated probe, 635/667 nm fluorescence, primary screen (AID 1097); details: small-molecule microarray, higher = more signal;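 also: probe is a biotinylated anti-EGFR antibody binding compounds printed on slides; score combines fluorescence near 667 nm and signal to noise of each spot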
[11] = system: Plasmodium falciparum Sir2 (PF13_0152, Sir2A); test: Plasmodium falciparum Sir2A binding compounds – biochemical, small-molecule microarray, 635 nm fluorescence, primary screen (AID 1098); details: fluorescence 635 nm, higher = more signal;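 also: score merges spot fluorescence intensity with its signal-to-noise ratio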
[12] = probe aDKK1 binding to arrayed compounds – biochemical, biotinylated probe, 635/667 nm fluorescence, primary screen (AID 1099); details: small-molecule microarray, higher = more signal;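 also: score merges 667nm spot fluorescence with signal to noise across triplicate slides; reference of the scale not given here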
[13] = probe aCHRDL2 binding to arrayed compounds – biochemical, biotinylated probe, 635/667 nm fluorescence, primary screen (AID 1100); details: small-molecule microarray, higher = more signal
[14] = change in splice reporter luminescence, either direction, cell-based, HEK293, spliceosome inhibition project, primary screen (AID 1101); details: HEK293 splicing luciferase reporter, 24 h, higher = more signal, called active from +8 up or from −8 down;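 also: HEK293 cells carrying a splicing-competent luciferase reporter gene; test concentration not given here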
[15] = target: Fibroblast growth factor 10 (Homo sapiens) (UniProt O15520); test: compounds binding fibroblast growth factor 10 – biochemical, small-molecule microarray, 635 nm fluorescence, primary screen (AID 1102); details: FGF10 binding, fluorescence 635 nm, higher = more signal
Fibroblast growth factor 10 (Homo sapiens), sequence (O15520 whole entry, looked up): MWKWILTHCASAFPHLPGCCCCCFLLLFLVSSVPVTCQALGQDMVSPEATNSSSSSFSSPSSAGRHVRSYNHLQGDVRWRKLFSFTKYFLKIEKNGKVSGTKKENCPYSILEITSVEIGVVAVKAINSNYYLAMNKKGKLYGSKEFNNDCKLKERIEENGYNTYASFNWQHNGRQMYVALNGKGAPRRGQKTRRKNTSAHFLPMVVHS

[16] = system: glycogen synthase kinase-3 (GSK3A per assay name; protocol says GSK3B); test: compounds binding glycogen synthase kinase-3 – biochemical, small-molecule microarray, 635 nm fluorescence, GSK3A, primary screen (AID 1103); details: fluorescence 635 nm, higher = more signal; also: the record names both GSK3A and GSK3B
[17] = target: Epidermal growth factor receptor (Homo sapiens) (UniProt P00533); test: compounds binding epidermal growth factor receptor – biochemical, small-molecule microarray, 635 nm fluorescence, primary screen (AID 1104); details: EGFR binding, higher = more signal;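 also: score merges 667 nm emission intensity with spot signal to noise over triplicate slides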
Epidermal growth factor receptor (Homo sapiens), sequence (P00533 whole entry, looked up): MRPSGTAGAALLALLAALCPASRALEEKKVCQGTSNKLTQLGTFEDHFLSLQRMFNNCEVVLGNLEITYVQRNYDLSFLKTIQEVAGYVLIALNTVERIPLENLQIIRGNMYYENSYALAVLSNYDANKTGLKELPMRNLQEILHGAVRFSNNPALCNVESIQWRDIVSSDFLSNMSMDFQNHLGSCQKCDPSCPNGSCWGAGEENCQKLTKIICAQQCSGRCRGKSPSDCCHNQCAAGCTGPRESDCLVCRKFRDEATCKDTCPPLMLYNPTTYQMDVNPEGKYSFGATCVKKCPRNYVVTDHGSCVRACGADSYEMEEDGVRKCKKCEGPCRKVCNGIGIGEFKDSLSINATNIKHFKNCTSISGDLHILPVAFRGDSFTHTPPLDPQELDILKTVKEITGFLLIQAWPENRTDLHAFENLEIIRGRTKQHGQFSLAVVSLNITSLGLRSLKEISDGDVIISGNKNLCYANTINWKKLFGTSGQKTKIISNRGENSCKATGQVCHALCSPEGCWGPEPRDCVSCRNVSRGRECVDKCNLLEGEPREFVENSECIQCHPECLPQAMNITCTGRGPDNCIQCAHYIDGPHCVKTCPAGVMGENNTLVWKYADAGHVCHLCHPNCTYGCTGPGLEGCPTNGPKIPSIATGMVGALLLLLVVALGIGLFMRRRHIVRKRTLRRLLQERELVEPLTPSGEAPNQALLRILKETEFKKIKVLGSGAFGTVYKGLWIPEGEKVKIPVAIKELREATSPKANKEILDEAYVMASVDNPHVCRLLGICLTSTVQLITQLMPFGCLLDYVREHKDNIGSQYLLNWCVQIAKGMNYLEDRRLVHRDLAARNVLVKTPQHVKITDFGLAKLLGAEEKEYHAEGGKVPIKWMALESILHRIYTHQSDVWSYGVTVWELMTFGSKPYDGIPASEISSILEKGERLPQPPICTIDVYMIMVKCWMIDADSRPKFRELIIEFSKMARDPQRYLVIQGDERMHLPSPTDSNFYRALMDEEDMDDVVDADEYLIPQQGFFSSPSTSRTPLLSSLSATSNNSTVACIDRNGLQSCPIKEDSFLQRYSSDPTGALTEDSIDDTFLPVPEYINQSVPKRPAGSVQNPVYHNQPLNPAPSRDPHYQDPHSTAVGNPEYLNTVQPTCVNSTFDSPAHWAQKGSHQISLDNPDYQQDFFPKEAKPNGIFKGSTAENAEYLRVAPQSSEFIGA

[18] = target: Follistatin-related protein 3 (Homo sapiens) (UniProt O95633); test: compounds binding follistatin-related protein 3 – biochemical, small-molecule microarray, 635 nm fluorescence, primary screen (AID 1105); details: FSTL3 binding, higher = more signal;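 also: score merges emission near 667 nm and signal to noise per printed spot across three slides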
Follistatin-related protein 3 (Homo sapiens), sequence (O95633 whole entry, looked up): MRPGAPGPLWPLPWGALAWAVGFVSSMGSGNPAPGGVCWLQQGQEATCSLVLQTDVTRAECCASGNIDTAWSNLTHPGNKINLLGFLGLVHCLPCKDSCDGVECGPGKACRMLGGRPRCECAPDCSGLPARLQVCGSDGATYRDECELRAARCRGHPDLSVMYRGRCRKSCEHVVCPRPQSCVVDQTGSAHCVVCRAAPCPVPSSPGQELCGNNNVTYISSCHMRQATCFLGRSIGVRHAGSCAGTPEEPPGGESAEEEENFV

[19] = target: Dickkopf-related protein 1 (Homo sapiens) (UniProt O94907); test: small molecules binding DKK1 protein – biochemical, small-molecule microarray, 635 nm fluorescence scan, primary screen (AID 1106); details: higher = more signal;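 also: score merges emission near 667 nm with signal to noise over three replicate slides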
Dickkopf-related protein 1 (Homo sapiens), sequence (O94907 whole entry, looked up): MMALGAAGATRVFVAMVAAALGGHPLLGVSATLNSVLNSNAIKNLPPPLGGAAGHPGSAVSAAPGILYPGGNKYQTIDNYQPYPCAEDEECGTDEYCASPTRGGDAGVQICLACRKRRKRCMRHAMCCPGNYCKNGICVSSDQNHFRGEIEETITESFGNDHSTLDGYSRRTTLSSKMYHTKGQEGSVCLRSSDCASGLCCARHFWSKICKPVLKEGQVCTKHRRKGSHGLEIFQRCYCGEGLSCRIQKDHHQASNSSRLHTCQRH

[20] = system: Inhibin beta A chain (activin A); test: small molecules binding activin A – biochemical, small-molecule microarray, 635 nm fluorescence scan, primary screen (AID 1107); details: INHBA, higher = more signal;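 also: mouse activin A protein probed at 4.33 µg/mL on printed slides; score merges bound-protein fluorescence near 667 nm with spot signal-to-noise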

Row | Compound | composite z-score [1] | z-score [2] | z-score [3] | z-score [4] | composite z-score [5] | z-score [6] | composite z-score [7] | composite z-score [8] | composite z-score [9] | composite z-score [10] | composite z-score [11] | composite z-score [12] | composite z-score [13] | z-score [14] | composite z-score [15] | composite z-score [16] | composite z-score [17] | composite z-score [18] | composite z-score [19] | composite z-score [20]
1 | CC(CO)N1C(=O)[C@@H]2C3C(=O)OCCC=C[C@H]3OC23C=CCN(c2ccc4ccccc4c2)C(=O)[C@@H]13 (stereo not given in full) | 0.6 and -0.266 | 1.09 (inactive) and -1.28 (inactive) | -0.169 (inactive) and -1.95 (inactive) | 0.127 (inactive) and -0.589 (inactive) | 3.39 and 0.763 | -0.138 (inactive) and -0.757 (inactive) | -0.116 and -0.192 | -0.571 and -0.51 | 0.259 and 0.0899 | -0.324 and -0.343 | 0.971 and 0.0013 | 0.0565 and -0.627 | 0.691 and -0.64 | 0.132 (inactive) and 0.555 (inactive) | -0.773 and -0.238 | -0.236 and -0.0124 | -1.06 and -0.897 | -0.352 and 0.329 | -1.6 and -0.929 | 0.665 and 0.142
2 | C=CCN(CCCCC)C(=O)C1N(C(C)(C)CO)C(=O)C2C(C(=O)O)C3C=CC21O3 (stereo not given) | -1.11 and -1.37 | -0.447 (inactive) and -1.11 (inactive) | -0.342 (inactive) and -0.0005 (inactive) | -0.402 (inactive) and -0.177 (inactive) | -1.82 and -1.59 | -0.373 (inactive) and -0.262 (inactive) | -0.202 and -0.159 | -2.03 and -1.91 | -1.09 and -0.779 | -0.258 and -0.301 | -0.0662 and -1.13 | -0.706 and -0.0156 | 0.767 and 0.884 | 0.507 (inactive) and 0.484 (inactive) | -1.96 and -0.741 | -1.35 and -0.534 | -1.79 and -1.92 | -1.65 and -2.06 | -1.61 and -2.14 | -3.53 and -1.16
3 | C=CCN(Cc1ccccc1)C(=O)C1N(CCOCCO)C(=O)C2C(C(=O)O)C3C=CC21O3 (stereo not given) | -0.576 and -0.797 | -1.93 (inactive) and 0.844 (inactive) | -1.52 (inactive) and -0.0833 (inactive) | -1.25 (inactive) and 0.225 (inactive) | 3.27 and 2.73 | 2.42 (inactive) and 1.4 (inactive) | 0.22 and 0.141 | -3.1 and -1.88 | -0.74 and -0.734 | -0.323 and -0.278 | 0.824 and 1.03 | 0.0606 and -0.027 | 1 and 1.1 | -1.11 (inactive) and -0.281 (inactive) | -1.09 and -0.997 | -0.419 and -0.793 | -2.36 and -1.85 | -2.65 and -2.12 | -2.78 and -2.98 | -2.4 and -2.13
4 | COC(=O)C1=C(C)N(Cc2ccccc2)[C@]23O[C@](C(=O)OC)(C(=O)N2[C@@H]1c1ccccc1)[C@H]1C(=O)N(C)C(=O)[C@H]13 | 1.42 and 0.289 | -0.458 (inactive) and -0.907 (inactive) | -0.0692 (inactive) and -1.06 (inactive) | 0.609 (inactive) and -0.776 (inactive) | 1.9 and 0.741 | 1.12 (inactive) and 0.684 (inactive) | -0.0831 and -0.125 | 1.35 and 0.752 | 0.877 and 0.903 | -0.0967 and 0.128 | 0.626 and 0.336 | 0.0479 and 0.177 | -0.284 and -0.474 | -1.03 (inactive) and -1.27 (inactive) | 0.408 and 0.827 | 0.933 and 0.452 | 0.473 and 0.427 | 0.645 and 0.82 | 0.415 and 0.942 | -0.338 and 0.137
5 | C=CCN(CCCCC)C(=O)C(c1cccs1)N(C(=O)/C=C\C(=O)O)c1c(Cl)cccc1CO (stereo not given) | -0.399 and -0.874 | 0.0767 (inactive) and -0.389 (inactive) | -0.186 (inactive) and -0.149 (inactive) | -0.288 (inactive) and -0.446 (inactive) | 2.54 and 0.687 | -0.422 (inactive) and -0.448 (inactive) | 0.0503 and -0.151 | -2.9 and -1.86 | -0.864 and -1.23 | -0.348 and -0.216 | 1.04 and 0.231 | -0.0127 and -0.47 | 1.15 and 0.975 | 0.105 (inactive) and 1.15 (inactive) | -0.85 and -2.15 | -0.612 and -1.36 | -2.28 and -1.78 | -2.13 and -1.29 | -3.02 and -1.77 | -2.25 and -3.37
6 | C=C[C@@H](OC)[C@H](O)c1ccc(OC)c(O)c1 | 0.852 and -0.645 | -0.722 (inactive) and -0.94 (inactive) | -0.322 (inactive) and -0.469 (inactive) | -0.116 (inactive) and -0.423 (inactive) | -0.1 and -0.81 | 0.77 (inactive) and 1.76 (inactive) | -0.17 and -0.109 | 0.941 and 0.0939 | -0.233 and -1.14 | -0.277 and -0.33 | -1.12 and 0.402 | -0.42 and -0.521 | -0.6 and -0.0832 | -0.984 (inactive) and -1.14 (inactive) | 0.146 and -0.514 | -0.374 and -0.669 | 0.526 and -1.08 | 0.878 and -0.9 | 0.131 and -0.539 | 1.27 and -0.492
7 | C=CCN(C(=O)C1N(c2c(Cl)cccc2CO)C(=O)C2C(C(=O)O)C3C=CC21O3)C(C)(C)C (stereo not given) | -0.17 and -0.656 | 0.61 (inactive) and -1.92 (inactive) | 0.857 (inactive) and -1.43 (inactive) | -0.509 (inactive) and -0.74 (inactive) | 0.893 and -1.28 | 2.58 (inactive) and 1.44 (inactive) | -0.359 and -0.152 | -1.7 and -1.45 | -0.873 and -0.616 | -0.403 and -0.366 | 0.769 and -1.57 | -0.525 and -0.241 | -0.269 and 0.798 | -0.859 (inactive) and -1.07 (inactive) | -0.788 and -1.43 | -1.39 and -0.911 | -1.85 and -0.913 | -0.332 and 0.322 | -2.02 and -2.22 | -0.918 and -0.985
8 | CC(CO)N1C(=O)[C@@H]2C3C(=O)OCCC=C[C@H]3OC23C=CCN(c2ccc(Cl)cc2)C(=O)[C@@H]13 (stereo not given in full) | -1.06 and 1.32 | 1.37 (inactive) and -1.45 (inactive) | 0.628 (inactive) and -1.21 (inactive) | 0.872 (inactive) and -0.713 (inactive) | -0.81 and 3.57 | 0.226 (inactive) and -0.379 (inactive) | 0.149 and -0.0998 | -2.2 and -0.556 | -1.43 and 0.107 | -0.186 and -0.0788 | 1.13 and 1.84 | -0.0514 and 0.0818 | 0.574 and 0.715 | 0.14 (inactive) and 0.899 (inactive) | -1.16 and 0.322 | -1.61 and -0.251 | -0.911 and -0.867 | -1.14 and -0.558 | -1.33 and -0.412 | 0.137 and 0.88
